Screens: PubChem BioAssay, National Center for Advancing Translational Sciences (NCATS)
NS1 function inh: influenza NS1 inhibition; AID 2326; 270,000 tested, 0.4% active; Potency, µM (titrated, usually from 46.1 µM); calls by dose curve; further: actives are rising curves; nearly all actives have a fitted effect of over 50% in size
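Recovery from NS1-induced slow growth read by OD600 in budding yeast switched to galactose assay medium (pH 6.0, -URA) at 1:100 dilution. Compound 23 nl per well; the matching strain lacking NS1 serves as control.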
Pf growth 48h: P. falciparum growth inhibition at 48 hours (one generation); Potency, µM (top dose mostly 28.7 µM), most hits filed as inhibitors; P. falciparum luciferase growth in erythrocytes, 48 h; 310,000 tested, 5.9% active; AID 504832
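Compounds are pin-transferred into medium, infected erythrocytes (2% hematocrit, 0.1% parasitemia final) are added, and plates sit one parasite generation at 37 C in 5% CO2. Detection reagent is then added and luminescence measured.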
AMA1 RON2 block: inhibitors of Plasmodium falciparum AMA1-RON2 interaction; AlphaScreen AMA1-biotinylated RON2 peptide binding; Potency, µM (highest dose often 58.2 µM), most hits filed as inhibitors; 360,000 tested, 0.2% active; further: nearly all actives have a fitted effect of over 45% in size
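AMA1 (3D7) with his tag at 25 nM final met compounds first, then biotinylated RON2 peptide at 25 nM; detection used donor plus acceptor beads, 10 µg/mL apiece, read by AlphaScreen after 30 min at room temperature.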
Pf growth 96h: P. falciparum growth inhibition at 96 hours; AID 504834; P. falciparum luciferase reporter growth, 96 h; 320,000 tested, 6.9% active; Potency, µM (highest dose often 28.7 µM), hits mostly inhibitors
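Erythrocytes infected with luciferase-expressing P. falciparum were dispensed at 2% hematocrit and 0.05% parasitemia (final), then incubated with compounds 96 hours at 37 C in 5% CO2. Luminescence after detection reagent addition reported growth.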
Sm TGR inh: inhibitors of Schistosoma mansoni thioredoxin glutathione reductase. 360,000 tested, 3% active. purified TGR, DTNB reduction, TNB absorbance 405 nm. Q962Y6. Potency, µM (series often up to 114 µM), usual class: inhibitors; further: nearly all actives have a fitted effect of over 60% in size
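Kinetic colorimetric format: TGR-catalysed, NADPH-driven DTNB reduction monitored via TNB absorbance. Enzyme dispensed at 20 nM; compound exposure 15 min at room temperature before reaction start.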
Of the large screens only hits and unclear results are named; the others gave an inactive call; ! = a repeat was not active. Sampled rows, rich in hits. Any-hit rate of the full collection: about 11%. Unless noted, the call rests on the fitted dose curve; in most records, active means well fitted curve in the direction sought with a large enough effect; inconclusive means small, poorly fitted or top-dose-only effect, or another doubt; inactive means no such curve, though single readings can be large; an effect the other way counts as inactive or inconclusive.

Cc1ccc(C)c(S(=O)(=O)/N=C(/Nc2ccccc2)c2ccccc2)c1	none (no result: NS1 function inh, Pf growth 48h, Pf growth 96h, Sm TGR inh)
NC(=O)c1cc(S(=O)(=O)Nc2ccc(OC(F)(F)F)cc2)cs1	Pf growth 48h 13µM, Pf growth 96h inconclusive
CCCCn1c(=N)n(CC(O)c2ccccc2)c2ccccc21 (centres undefined)	Pf growth 48h 2.08µM, Pf growth 96h 13.1µM
COc1ccc(NC(=O)Nc2cccc(NC(C)=O)c2)c(OC)c1	Pf growth 96h 12µM
Cc1cc(C)c(S(=O)(=O)NCC(c2ccco2)S(=O)(=O)c2ccccc2)c(C)c1 (centres undefined)	Sm TGR inh 18µM (no result: NS1 function inh, Pf growth 48h, AMA1 RON2 block, Pf growth 96h)
COc1cccc(-c2nc(CS(=O)(=O)CC(=O)Nc3ccccc3C)c(C)o2)c1	none
Cc1nc(N2CCCCC2)c2c(C)c(C(=O)Nc3cccc(C(F)(F)F)c3)sc2n1	Pf growth 48h 2.6µM (no result: NS1 function inh)
COc1nsnc1NS(=O)(=O)c1ccc(NC(=S)NC(=O)c2cccnc2)cc1	Pf growth 48h inconclusive (no result: Sm TGR inh)
CCNC(=S)N/N=C1\CCCCc2ccccc21	Pf growth 48h 12µM, Pf growth 96h inconclusive, Sm TGR inh inconclusive
CC(=O)Nc1cccc(/C(C)=N/NC(=S)NC(C)C)c1	none (no result: NS1 function inh)
O=C(Nc1cccc(Cl)c1)N(CCCN1CCOCC1)Cc1ccccc1F	Pf growth 96h 2.1µM
N=c1c2c(-c3ccccc3)c(-c3ccccc3)n(Cc3ccco3)c2ncn1CCCn1ccnc1	Pf growth 48h 1.9µM, Pf growth 96h inconclusive
CCOC(=O)c1cc2c(ccn2C)n1Cc1cc(C)ccc1C	Pf growth 48h inconclusive, AMA1 RON2 block inconclusive
Cc1cc(C(C)(C)C)oc1C(=O)N(CC(=O)NC1CCCC1)c1cccc(C(F)(F)F)c1	Pf growth 48h 9.28µM, Pf growth 96h 11.7µM
CC(=O)N1CC=C2C(C#N)=C(N)C(C#N)(C#N)C(CCc3ccccc3)C2C1 (centres undefined)	Sm TGR inh 40µM
O=C(CN1CCC(NC(=O)Cc2ccccc2)CC1)Nc1cccc2ccccc12	Pf growth 48h inconclusive, Pf growth 96h 8.3µM
CC(C)(C)c1ccccc1NC(=O)c1ccc2c(c1)SC1=NS(=O)(=O)CCN12	Pf growth 48h inconclusive, Pf growth 96h inconclusive
Cn1cnc([N+](=O)[O-])c1Nc1cccc(O)c1	Pf growth 96h inconclusive
CCn1nnnc1NCc1cccn1C	Sm TGR inh 50µM (no result: Pf growth 96h)
Cc1cc(C)n(-c2nc(-n3nc(C)cc3C)c3c4c(sc3n2)COC(C)(C)C4)n1	Pf growth 48h inconclusive, Pf growth 96h 1.04µM (no result: AMA1 RON2 block)
COc1cccc(N(C(=O)c2ccco2)c2nc(-c3sc(NC(=O)c4ccco4)nc3C)cs2)c1	Pf growth 48h inconclusive, Pf growth 96h inconclusive
COc1ccc(C(C(=O)NCc2ccccc2)N(Cc2ccc3c(c2)OCO3)C(=O)c2cnccn2)cc1 (centres undefined)	none (no result: Pf growth 96h)
O=C(CSc1nc(O)c(Cc2ccccc2)c(=O)[nH]1)c1ccccc1	NS1 function inh inconclusive
O=C1C=CC(=O)N1c1ccc(O)cc1	Sm TGR inh 0.891µM
O=C(c1ccccc1Cc1ccccc1)N1CCN(S(=O)(=O)c2ccccc2[N+](=O)[O-])CC1	Pf growth 48h inconclusive, Pf growth 96h 13µM (no result: NS1 function inh)
COc1ccc(/C=C/C(=O)Nc2cc(S(=O)(=O)N3CCCCC3)ccc2N2CCCCC2)cc1OC	Pf growth 48h inconclusive, Pf growth 96h inconclusive
CN(C(=O)c1ccc(S(=O)(=O)N(C)C)cc1)c1ccc2ccccc2c1	Pf growth 48h inconclusive, Pf growth 96h inconclusive
O=C(/C=C/c1ccc2c(c1)S(=O)(=O)N(Cc1ccccc1)[C@H]2CC(=O)N1CCOCC1)N1CCOCC1	none (no result: NS1 function inh, Pf growth 48h, Pf growth 96h, Sm TGR inh)
Cc1ccc(Cn2c(C)c3cnn(CC(=O)NC4CCCC4)c(=O)c3c2C)cc1	Pf growth 96h 9.3µM, Sm TGR inh inconclusive
CC(C)NS(=O)(=O)c1cc(F)ccc1CN1C(=O)c2cccnc2C1=O	Pf growth 96h 2.1µM
N#CCCN1CCN(CCC#N)CC1	none
CC(C(=O)NC1CCCC1)N(Cc1ccco1)C(=O)c1snc(C(=O)NC2CCCC2)c1N (centres undefined)	Pf growth 48h 13.1µM (no result: Pf growth 96h)
COc1cc(NC(=O)c2ccccc2)ccc1NC(=O)c1cc2ccccc2o1	none (no result: Pf growth 48h)
CCN(CC)c1ccc2nc3c4ccccc4c(=O)cc-3oc2c1	none
NC(=O)CSc1nc2ccccc2n1Cc1ccccc1	Pf growth 48h 2.9µM
CCCCCCCCCCCCCCCC[n+]1cccc2ccccc21	Pf growth 48h 0.828µM, Pf growth 96h inconclusive, Sm TGR inh inconclusive
COc1ccccc1Oc1c(C)oc2cc(OC(=O)c3ccco3)ccc2c1=O	none
Clc1ccc2c(c1)CCc1cccnc1C2=C1CCNCC1	Pf growth 48h 13µM, Pf growth 96h inconclusive, Sm TGR inh 45µM! (no result: AMA1 RON2 block)
COc1cccc(CNC(=O)CCC2CCCN(C(=O)c3cccc4c(C)c(C)[nH]c34)C2)c1 (centres undefined)	Pf growth 48h 11.7µM, Sm TGR inh inconclusive
O=C(NC1CCSc2ccccc21)c1c(F)cccc1Cl (centres undefined)	Pf growth 96h inconclusive
CN(CCCCCCCCCCN(C)C(=O)Oc1cccc([N+](C)(C)C)c1)C(=O)Oc1cccc([N+](C)(C)C)c1	Pf growth 48h 0.12µM, Pf growth 96h 0.074µM (no result: NS1 function inh)
CCCC1NC(=S)N(C2CCCCC2)C1=O (centres undefined)	Pf growth 96h 2.94µM
O=C1/C(=C/c2ccco2)N=C(N2CCCCC2)N1c1ccccc1	Sm TGR inh 45µM
O=C(Nc1ccccc1OC(=O)c1ccc(Cl)cc1)c1ccc(Cl)cc1	Pf growth 48h inconclusive, Pf growth 96h inconclusive
COCCN(C(=O)CC1C(=O)NCCN1CC(c1ccccc1)c1ccccc1)C(C)C (centres undefined)	Pf growth 48h inconclusive, Pf growth 96h 10µM, Sm TGR inh inconclusive
COc1cc2c(cc1OC)[C@@H]1O[C@](CCCCN3C(=O)c4ccccc4C3=O)(C2)Oc2cc(C)n(-c3ccccc3)c(=O)c21	Pf growth 48h 1.07µM, Pf growth 96h inconclusive (no result: AMA1 RON2 block)
O=c1[nH]c2ccccc2cc1CN(CC1CCCO1)S(=O)(=O)c1ccccc1 (centres undefined)	none
CN1CCN(c2nc(Nc3ccc(F)cc3)nc(Nc3ccc(F)cc3)n2)CC1	none
Cn1cc(C(=O)NC2CCCCC2)c(=O)c2cc(S(=O)(=O)N3CCCC3)ccc21	Pf growth 96h 8.28µM
CCOc1ccccc1N(C)S(=O)(=O)c1ccc2c(c1)N(C(C)=O)CCO2	Pf growth 96h 1.9µM
COc1ccc(CCNC(=O)c2c(C)nc3ccccn23)cc1	Pf growth 48h inconclusive, Pf growth 96h 12µM (no result: NS1 function inh)
CC1CCCCN1C(=O)COC(=O)C1CCN(S(=O)(=O)c2ccc3c(c2)OCCO3)CC1 (centres undefined)	none (no result: NS1 function inh)
COC(=O)c1c(S(N)(=O)=O)c2ccccc2n1C	none
